Consider 17 compounds from PubChem BioAssay (NCATS).

Inconclusive results are not listed. Entries that show only a call come without a potency. Calls of active or inactive are those of the source. Calls follow the shape of the dose curve; as a rule, active = well fitted inhibition curve with a large enough effect; inconclusive = small, poorly fitted or top-dose-only effect, or effect the other way; inactive = flat fitted curve, though single readings scatter.

ATP-dependent 6-phosphofructokinase (Trypanosoma brucei brucei), sequence (O15648 whole entry, looked up): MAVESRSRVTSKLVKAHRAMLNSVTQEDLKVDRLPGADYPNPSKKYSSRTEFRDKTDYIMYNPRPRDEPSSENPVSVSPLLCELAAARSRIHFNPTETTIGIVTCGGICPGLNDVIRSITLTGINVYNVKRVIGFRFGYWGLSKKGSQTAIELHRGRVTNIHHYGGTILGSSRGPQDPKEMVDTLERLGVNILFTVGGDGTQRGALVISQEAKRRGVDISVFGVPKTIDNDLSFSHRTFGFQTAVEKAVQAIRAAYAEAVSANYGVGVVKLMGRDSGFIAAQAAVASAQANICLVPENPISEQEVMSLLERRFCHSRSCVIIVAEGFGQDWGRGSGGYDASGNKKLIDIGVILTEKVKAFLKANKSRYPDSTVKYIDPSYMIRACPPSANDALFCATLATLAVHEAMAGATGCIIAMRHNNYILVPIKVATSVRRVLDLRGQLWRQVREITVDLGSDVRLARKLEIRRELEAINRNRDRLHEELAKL

The experiment addresses ATP-dependent 6-phosphofructokinase (Trypanosoma brucei brucei) (UniProt O15648). Briefly: qHTS Assay to Find Inhibitors of T. brucei phosphofructokinase: hit validation (AID 492961). Particulars: T. brucei PFK, ADP-Glo luminescence; series mostly up to 51.4 µM. The method, boiled down: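 Luminescence from ADP-Glo reports ADP generated as T. brucei PFK (1.25 nM) phosphorylates 0.5 mM fructose-6-phosphate using 0.1 mM ATP. Reactions ran 45 min at room temperature, pH 8.0.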
Consider `Cc1nc(NS(=O)(=O)c2ccc(N)cc2)nc(C)c1Br`, for which the Potency result was “inactive”.
As to `CC(C)CCCCCCc1ccc(O)cc1`, the Potency result was “inactive”.
Consider `CCc1ccc(S(=O)(=O)O)cc1`, for which the Potency result is “inactive”.
In the case of `CN(C)C=Nc1c(I)cc(I)c(CCC(=O)O)c1I` it was “inactive”; in that of `CCOC(C)OCC`, “inactive”; in that of `OCc1ccccc1`, “inactive”.
Take `CC(CNC(=O)c1cccnc1)NC(=O)c1cccnc1` (configuration not stated): the Potency entry is “inactive”.
Regarding `CC/C=C\C/C=C\C/C=C\C/C=C\C/C=C\C/C=C\CCC(=O)O`, the Potency result is “inactive”.
For the compound `CO[C@H]1C[C@@H]2CC[C@@H](C)[C@@](O)(O2)C(=O)C(=O)N2CCCC[C@H]2C(=O)O[C@H]([C@H](C)C[C@@H]2CC[C@@H](OC(=O)C(C)(CO)CO)[C@H](OC)C2)CC(=O)[C@H](C)/C=C(\C)[C@@H](O)[C@@H](OC)C(=O)[C@H](C)C[C@H](C)/C=C/C=C/C=C/1C`, the Potency entry was “inactive”.
`CN(C)CCC=C1c2ccccc2C(C)(C)c2ccccc21`: the Potency entry is “inactive”.
In the case of `CCOc1cc(-c2nccc3cc(OC)c(OC)cc23)cc(OCC)c1OCC` it was “inactive”; in that of `CO/N=C(/C(=O)N[C@@H]1C(=O)N2C(C(=O)O)=C(COC(N)=O)CS[C@H]12)c1ccco1`, “inactive”.
In the case of `CCC(O)c1ccccc1` (configuration not stated) it was “inactive”; in that of `O=C(O)CC/C=C\CC[C@@H]1[C@@H](N2CCCCC2)[C@@H](O)C[C@@H]1OCc1ccc(-c2ccccc2)cc1`, “inactive”.
In the case of `CC(C)(C)c1ccc2c(S(=O)(=O)O)c(C(C)(C)C)ccc2c1`, the Potency result is “inactive”.
In the case of `CC(C)CCCC(C)NC(C)C` (configuration not stated) it was “inactive”; in that of `CC(C)CCC[C@@H](C)[C@H]1CC[C@H]2[C@@H]3CC[C@@H]4C[C@H](O)CC[C@]4(C)[C@H]3CC[C@]12C`, “inactive”.
